Most compounds without a hit are left out; they make up all but 1.3% or so of the library.
CCHFV vOTU inh: CCHFV vOTU protease inhibition | Pep-AMC fluorescence | actives 0.55% (n = 370,000) | AID 651958 | inhibition, % at 11.5 µM; in the data active = inhibition above about 30%; note: 0% = vehicle wells with enzyme and 100% = no enzyme wells
PrP UTR inh: inhibition of PrP 5' UTR reporter expression; cell-based PrP 5' UTR mRNA reporter, plate reader; inhibition, % (concentration not given with the values); actives 0.35% (n = 340,000); in the data active = inhibition above about 52%; note: 0 = median of the neutral control wells
SARS 3CLpro inh-1: SARS-CoV 3CLpro protease inhibition | actives 0.14% (n = 290,000) | P0C6X7 | recombinant SARS-CoV 3CLpro, quenched FRET peptide cleavage | inhibition, % at 6 µM; in the data active = inhibition above about 12%
PrPC surface inh: reduces human prion protein on the cell surface | actives 0.43% (n = 370,000) | AID 720596 | P04156 | inhibition, % at 13.8 µM | cell surface PrPC, TR-FRET read-out; in the data active = inhibition above about 24%; note: 0% = median of the test wells and 100% = reference compound wells
SARS 3CLpro inh-2: confirmation of SARS coronavirus 3C-like protease inhibitors; shares compounds with SARS 3CLpro inh-1; QFRET protease activity assay, 3CLpro; inhibition, % at 6 µM; actives 36% (n = 380); AID 1879; in the data active = inhibition above about 13%
* hit, by the source's call; nt = no result shown.

SMILES | CCHFV vOTU inh | PrP UTR inh | SARS 3CLpro inh-1 | PrPC surface inh | SARS 3CLpro inh-2
COc1ccc(NC(=O)c2ccc3c(=O)n(-c4ccc(OC)cc4OC)c(=S)[nH]c3c2)cc1 | -4 | -5 | 14* | 18 | -4
COC(=O)CSc1nnc(CNC(=O)c2ccc(S(=O)(=O)N3CCCCC3)cc2)n1C | -4 | -20 | -1 | 2 | nt
O=C(COc1ccccc1Cl)Nc1ccc(C(=O)N2CCCCC2)cc1 | -1 | -11 | 0 | 4 | nt
O=C(Cn1nnc2ccccc21)c1ccc(Br)cc1 | -13 | -15 | 57* | 2 | 55*
C=C1C(=O)[C@]23C[C@H]1CCC2[C@@]1(C)C(C[C@@H]3O)[C@](C)(C(=O)OC)CC[C@@H]1O (stereo partly specified) | 3 | nt | nt | 5 | nt
O=C(O)c1ccc(CN(Cc2ccccc2)S(=O)(=O)c2ccc(Cl)cc2)cc1 | 3 | -26 | 13* | 0 | 4
O=C(Oc1ccc2cccc(OC(=O)N3CCOCC3)c2c1)N1CCOCC1 | -5 | -6 | 13* | 1 | -1
Cc1cc(C(=O)OCC(=O)N2CCCC2)c2ccccc2n1 | -14 | nt | 3 | -2 | nt
COc1cc2c(c(OC)c1OC)-c1ccc(OC)c(=O)cc1C(N)CC2 (stereo unspecified) | 12 | 42 | nt | -6 | nt
N/C(=N\OC(=O)c1ccc(Cl)cc1)c1ccccn1 | -2 | -45 | 2 | -1 | nt
CC1=NN(c2ccccc2)C(=O)/C1=C\c1ccc(Oc2ccc([N+](=O)[O-])cc2[N+](=O)[O-])cc1 | 91* | -9 | -11 | -40 | nt
Cc1ccc(-n2c(Cc3cccn3C)nnc2SCC(=O)Nc2ccc3c(c2)OCO3)cc1 | 0 | -13 | 14* | 16 | 2
Cc1ccc2[nH]c3c(c2c1)CN(C(=O)CN1c2ccc(F)cc2CCC1C)CC3 (stereo unspecified) | 10 | -10 | 44* | -4 | 28*
COc1cccc(NC(=O)COC(=O)Cc2ccccc2[N+](=O)[O-])c1 | 5 | -15 | 4 | 3 | nt
Nc1cc2nn(-c3ccccc3)nc2cc1Cl | 20 | -167 | 12* | 1 | -4
CCCNS(=O)(=O)c1ccc(CCC(=O)Nc2cc(Cl)ccc2Oc2ccccc2)cc1 | 2 | 3 | 3 | 7 | nt
COC(=O)c1cc2sccc2n1CC(=O)Nc1ccc(OC)c(OC)c1OC | 1 | -26 | 14* | -7 | -4
O=C(NCCS(=O)(=O)NCc1ccccc1)c1ccc2c(c1)OCO2 | -3 | -13 | nt | -7 | nt
CCCn1c(O)c(N=NC(=O)CNC(=O)/C=C/c2ccc(OC)cc2)c2ccccc21 | 21 | -1 | 4 | -5 | nt
Nc1ccc(N2CCOCC2)c2nonc12 | 109* | -22 | 2 | -18 | nt
O=C(CCS(=O)(=O)Cc1ccccc1)N1CCN(Cc2ccccc2)CC1 | -13 | -9 | -2 | -4 | nt
CCCCOc1ccc(CONS(=O)(=O)c2ccc(NC(C)=O)cc2)cc1Cl | -5 | -8 | 19* | 6 | 8
CC(C)CNS(=O)(=O)c1ccc(CCC(=O)Nc2cc(Cl)ccc2Oc2ccccc2)cc1 | 17 | -24 | 12* | -3 | 1
C[C@@H]1CN([C@@H](C)CO)C(=O)c2cc(NC(=O)c3ccccc3)ccc2O[C@@H](C)CCCCO[C@@H]1CN(C)Cc1ccc(C(F)(F)F)cc1 | 42* | nt | nt | 6 | nt
O=C(NC1CCCCC1)C(c1ccnc2ccccc12)N1CCc2ccccc2C1 (stereo unspecified) | 76* | nt | nt | -6 | nt
SMILES | CCHFV vOTU inh | PrP UTR inh | SARS 3CLpro inh-1 | PrPC surface inh | SARS 3CLpro inh-2
COc1ccc(-c2c(-c3ccc(O)cc3O)n[nH]c2C(F)(F)F)cc1 | -1 | 11 | 7 | 3 | nt
CC1CCC2C(=O)N(c3cc(Cl)ccc3OC(=O)c3ccco3)C(=O)C2C1 (stereo unspecified) | 5 | -12 | 46* | -6 | 60*
Cc1ccc(CNC(=O)CCc2nc3ccccc3c(=O)[nH]2)cc1 | -6 | 2 | -1 | 8 | nt
COc1ccc(S(=O)(=O)Nc2cccc3ccc(O)cc23)cc1 | -8 | -24 | nt | 0 | nt
CCOC(=O)c1[nH]c2ccc(OC)cc2c1NC(=O)CN1CCN(c2ccccn2)CC1 | nt | nt | -7 | nt | nt
COC(=O)c1ccc(NC(=O)c2ccc(NC(=O)c3ccco3)cc2)cc1 | 7 | -19 | 13* | -10 | -1
COc1ccc(CN2C(=O)C(CC(=O)NCCCN(C)C)CC(C(=O)N3CCOCC3)=C2C)cc1 (stereo unspecified) | 0 | nt | nt | 14 | nt
COc1ccc(NS(=O)(=O)c2ccc3oc(Nc4ccc5c(c4)OCCO5)nc3c2)cc1 | 8 | -10 | 13* | -1 | 5
O=C(c1cncc(Br)c1)N1CCN(S(=O)(=O)c2ccccc2C(F)(F)F)CC1 | -1 | -22 | 17* | -8 | 12
Cc1n[nH]c(=S)c2nn(-c3ccccc3)c(C)c12 | nt | nt | -1 | nt | nt
CNC(=O)c1cc(S(=O)(=O)N2CC(C)OC(C)C2)ccc1N1CCCCC1 (stereo unspecified) | -3 | 4 | -5 | 8 | nt
CCOc1ccc(C(=S)N2CCCC2)cc1OCC | -10 | -27 | 0 | -4 | nt
Cc1ccc(S(=O)(=O)/N=C2/C=C(C3C(=O)CC(C)(C)CC3=O)C(=O)c3ccccc32)cc1 | 108* | -57 | -2 | -4 | nt
COc1ccc(Nc2oc(COc3ccc(C)cc3)nc2C#N)cc1 | 13 | -7 | 13* | 8 | 0
Cc1nc2ncnn2c(C)c1CCC(=O)N1CCCCC1 | 3 | -20 | 4 | -2 | nt
CSc1nsc(NC(=O)OCc2ccc(Cl)cc2)n1 | -1 | -34 | 13* | 6 | 3
CCN(CC)c1ccc(C2C(C(=O)OC)=C(C)NC(C)=C2C(=O)OC)cc1 | 30* | -33 | 0 | 6 | nt
CN1CCN(c2ccc(NC(=O)c3ccc(-c4cccc([N+](=O)[O-])c4)o3)cc2)CC1 | 9 | -36 | -2 | -36 | nt
CCCn1c(N)c(C(=O)CSc2nnc3ccccn23)c(=O)[nH]c1=O | 4 | -24 | nt | -3 | nt
CC(C)c1ccc(N(C(=O)c2csnn2)C(C(=O)NC2CCCC2)c2cccnc2)cc1 (stereo unspecified) | -14 | -4 | 15* | 0 | 20*
COc1cc(NC(=O)C2CC(c3cccc(Br)c3)=NO2)cc(OC)c1OC (stereo unspecified) | -15 | -13 | 13* | 10 | 2
Cc1cccc(-c2nnc(SCC(=O)Nc3ccc(OCc4ccccc4)cc3)n2Cc2ccco2)c1 | 17 | nt | nt | 15 | nt
Cc1cccc(Nc2nnc(SCC(=O)Nc3ncc(C(F)(F)F)cc3Cl)s2)c1C | -8 | -17 | 13* | -4 | 3
CC(O)(CS(=O)(=O)c1ccccc1)C(=O)Nc1ccc(C(F)(F)F)cc1 (stereo unspecified) | 2 | 4 | 2 | -2 | nt
Cc1cc(=O)oc2cc(NC(=O)c3ccccc3OC(F)F)ccc12 | -35 | -55 | 13* | 7 | -2
SMILES | CCHFV vOTU inh | PrP UTR inh | SARS 3CLpro inh-1 | PrPC surface inh | SARS 3CLpro inh-2
CCC(C(=O)OCC(=O)N1CCN(S(=O)(=O)c2ccc(C)cc2C)CC1)c1ccccc1 (stereo unspecified) | 1 | -26 | nt | 5 | nt
Cc1ccnc(NC(=O)CCCOc2cc(=O)n(C)c3ccccc23)c1 | -5 | -20 | 7 | 39* | nt
O=C(Nc1ccc(Cl)c(-c2nc3ccccc3[nH]2)c1)c1ccc2c(c1)OCO2 | 3 | -118 | -4 | 17 | nt
Cc1nnc(SC(=O)N2c3ccccc3Sc3ccccc32)s1 | -12 | -32 | 24* | -3 | 38*
CCOC(=O)c1c(C)[nH]c(C(=O)OCC(=O)N(C)CC(=O)Nc2ccccc2Cl)c1C | 14 | -22 | nt | -3 | nt
COC(=O)c1sc2ncn(CC(=O)NCCc3ccc(OC)c(OC)c3)c(=O)c2c1C | -2 | 21 | -1 | 3 | nt

Compound activity deposited in PubChem by several laboratories.
